FMDV inh – foot and mouth disease virus antiviral activity. FMDV antiviral cell-based qHTS. Potency, µM (highest dose often 57.9 µM), for the others: at the highest dose activity change, negative = inhibition, usual class: inhibitors. 410,000 compounds, 1.2% hits; calls by dose curve; tested in HEK293T cells; also: read-out not given here; potency is read from the fitted curve at half-maximal effect; nearly all actives have a fitted effect of over 45% in size
LASV entry inh – blocks Lassa virus binding to or entry into cells; Lassa virus pseudotype entry inhibition, cell reporter; Potency, µM (top dose mostly 37.9 µM), for inactives: top-dose activity change, negative = inhibition, usual class: inhibitors; 300,000 compounds, 1.2% hits; AID 540256; calls by dose curve; tested in HEK293 cells; also: potency is read from the fitted curve at half-maximal effect; nearly all actives have a fitted effect of over 50% in size
HCMV antiviral – inhibitors of human cytomegalovirus. HFF cells, HCMV-luciferase reporter, 72 h; active compounds read low. activity change, negative = inhibition, % at 57.5 µM. 410,000 compounds, 4.5% hits. AID 1259415; in the data active = activity change below about -60%; inconclusive = no clear call, values can overlap the other calls; inactive = above about -39%
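Cell-based, HFFs, 1000 cells/well, 16 h 37C; cpds in DMSO + HCMV-luc, MOI 1 PFU/cell; 72 h 37C; OneGlo luminescence after 5 min RT; norm. to buffer vs Salinomycin 10uM.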
HCV inhibitor – HCV inhibition. AID 651820. Huh7.5.1 HCVcc-Cre infection, luciferase reporter, 44 h. 340,000 compounds, 3.4% hits. Potency, µM (titrated, usually from 41.8 µM), for inactives: at the highest dose activity change, negative = inhibition, actives largely listed as inhibitors; active = well fitted inhibition curve with a large enough effect; inconclusive = small, poorly fitted or top-dose-only effect, or another doubt; inactive = no such curve, though single readings can be large or run the other way; also: potency is read from the fitted curve at half-maximal effect
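Luciferase read-out (15 sec integration) after a 15 min room-temperature substrate step quantifies HCVcc-Cre infection. Cells, 1,000 per well, had compound added 4 h post-plating, then virus at ~0.5 moi, and were cultured 44 h.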
MARV entry inh – inhibitors of Marburg virus binding or cell entry; Marburg virus pseudotyped entry inhibition, cell reporter; Potency, µM (highest dose often 37.8 µM), for inactives: at the top dose activity change, negative = inhibition, hits mostly inhibitors; 300,000 compounds, 1.8% hits; AID 540276; calls by dose curve; tested in HEK293 cells; also: potency is read from the fitted curve at half-maximal effect
Active calls of the source: *; [ ] = dose if it differs, or a comment. Rows were chosen to be rich in hits. Some 7.9% of all compounds tested hit in one or more screens of this group. % is scaled to controls: 0 for no effect and ±100 for the full control effect.

Results for Cc1ccc(C(=O)/C=C2\NCC(C)NC2=O)cc1 (centres undefined) ?
FMDV inh: -72%; LASV entry inh: 8.9µM*; HCMV antiviral: -18; HCV inhibitor: -2%; MARV entry inh: 5.6µM*

How did COc1ccc2oc(-c3ccc(NC(=O)c4ccc(Cl)cc4Cl)cc3)nc2c1 do in these assays?
FMDV inh: inconclusive; LASV entry inh: -6%[46.1 µM]; HCMV antiviral: inconclusive

How did COc1cccc(CNC(=O)c2c(OC)cc(=O)n3c2CCN(C(=O)c2cc(F)cc(F)c2)CC3)c1 do in these assays?
FMDV inh: 6%

Results for COC(=O)c1ccccc1-c1cc(C)cc2c1OC(CNC(=O)c1cc(C)on1)C2 (centres undefined) ?
FMDV inh: -7%

What do the screens show for `COC(=O)c1ccc(S(=O)(=O)N2CCCN(Cc3cccc(Br)c3F)CC2)n1C`?
FMDV inh: inconclusive; HCMV antiviral: -74*; HCV inhibitor: inconclusive

Results for CC(C)C[C@H](N)CSSC[C@@H](N)CC(C)C ?
MARV entry inh: 1.3µM*

What do the screens show for `CCCN(Cc1ccc(N(CC)CC)cc1)CC1CC1`?
LASV entry inh: -21%; HCMV antiviral: -66*; HCV inhibitor: 10µM*; MARV entry inh: inconclusive

What do the screens show for `COc1ccc(/C=C2/CCCC(CN(C)C)C2=O)cc1` (centres undefined)?
FMDV inh: -13%; LASV entry inh: -13%; HCMV antiviral: 16; HCV inhibitor: inconclusive; MARV entry inh: -16%

How did CC(C1CC2CCC1C2)n1c(COc2ccccc2F)nnc1SCC(N)=O (centres undefined) do in these assays?
FMDV inh: -22%; LASV entry inh: 0%; HCMV antiviral: 4; HCV inhibitor: 10%; MARV entry inh: inconclusive

How did CCOc1ccc(-c2cn3c(n2)sc2cc(C(=O)NCCC4=CCCCC4)ccc23)cc1 do in these assays?
FMDV inh: 16%; LASV entry inh: 13%[46.1 µM]

How did CN(C)c1ccc(-c2ccnc3c2CC(C)(C(=O)Nc2cccc(OC(F)(F)F)c2)O3)cc1 (centres undefined) do in these assays?
FMDV inh: -3%; HCMV antiviral: 8

Results for Oc1c(C(c2ccccn2)N2CCCCC2)cc(Cl)c2cccnc12 (centres undefined) ?
FMDV inh: -28%; HCMV antiviral: 44; HCV inhibitor: 10µM*

What do the screens show for `O=C(Nc1nc(-c2ccc(S(=O)(=O)N3CCCC3)cc2)cs1)C1COc2ccccc2O1` (centres undefined)?
FMDV inh: inconclusive; LASV entry inh: inconclusive; HCMV antiviral: inconclusive; HCV inhibitor: 2.2µM*; MARV entry inh: inconclusive

What do the screens show for `Cc1cccn2c(=O)c(C(=O)N3CCN(c4ccccc4F)CC3)cnc12`?
FMDV inh: 33%; LASV entry inh: -1%[46.1 µM]; HCMV antiviral: -29

Results for Cc1n[nH]c(C)c1CCc1nc2c3ccccc3nc(SCC(=O)Nc3ccc(F)cc3)n2n1 ?
FMDV inh: inconclusive; LASV entry inh: inconclusive; HCMV antiviral: -68*

What do the screens show for `Cc1ccc(C)c(CSc2ccc3nnc(-c4ccccn4)n3n2)c1`?
FMDV inh: 22µM*; LASV entry inh: inconclusive; HCMV antiviral: -22; HCV inhibitor: inconclusive; MARV entry inh: inconclusive

How did CCN(CC)C1=N/C(=C\c2ccc(OC)cc2)C(=O)N1c1ccccc1 do in these assays?
FMDV inh: inconclusive; LASV entry inh: 0.89µM*; HCMV antiviral: -74*; HCV inhibitor: inconclusive; MARV entry inh: inconclusive

What do the screens show for `NC(=O)[C@H]1CC2(CC(c3cccc(NC(=O)COc4ccc(Cl)cc4)c3)=NO2)CN1C(=O)Cc1ccc([N+](=O)[O-])cc1` (some centres undefined)?
FMDV inh: inconclusive; HCMV antiviral: -78*; HCV inhibitor: 1.6µM*

Results for Cc1ccc2c(c1)c(C)c(C)n2CC(O)Cn1nc(C)cc1C (centres undefined) ?
FMDV inh: 5%; LASV entry inh: 0%; HCMV antiviral: -21; HCV inhibitor: -17%; MARV entry inh: -5%

What do the screens show for `C#CCN(C[C@@H]1[C@@H](OC(=O)NCc2ccccc2F)[C@@H](OC(=O)NCc2ccccc2F)Cn2c(=O)ccc(=O)n21)S(=O)(=O)c1ccc(C)cc1`?
FMDV inh: 14µM*; HCMV antiviral: -100*

What do the screens show for `N#C/C(=C\C1CC=CCC1)c1nc2ccccc2[nH]1` (centres undefined)?
FMDV inh: inconclusive; LASV entry inh: inconclusive; HCMV antiviral: -82*; HCV inhibitor: inconclusive; MARV entry inh: inconclusive

What do the screens show for `COc1cc(CCC(=O)OCC(=O)Nc2cccc(S(=O)(=O)N(C)C)c2)cc(OC)c1OC`?
FMDV inh: -24%; LASV entry inh: -4%; HCMV antiviral: 9; HCV inhibitor: -13%; MARV entry inh: -1%

What do the screens show for `CN(C)C(=O)CCC(=O)NCC1Cc2cccc(-c3ccccc3C(F)(F)F)c2O1` (centres undefined)?
FMDV inh: -16%

How did CC(=O)Nc1cn(-c2ccccc2)nc1-c1ccccc1 do in these assays?
FMDV inh: -1%; LASV entry inh: -4%[46.1 µM]; HCMV antiviral: -27; HCV inhibitor: 4%; MARV entry inh: inconclusive

How did CC(CNC(=O)c1ccc(CSc2nc3ccncc3n2Cc2cccc(F)c2)cc1)c1ccccc1 (centres undefined) do in these assays?
FMDV inh: inconclusive; HCMV antiviral: -70*; MARV entry inh: inconclusive

What do the screens show for `COc1cccc(-c2nc(CS(=O)(=O)CC(=O)Nc3ccccc3Cl)c(C)o2)c1`?
FMDV inh: -20%; LASV entry inh: -4%[46.1 µM]; HCMV antiviral: -24; HCV inhibitor: 13µM*; MARV entry inh: -28%[46.1 µM]

Results for O=C1c2ccccc2C(=O)c2[nH]cnc21 ?
FMDV inh: -17%; HCMV antiviral: -26; HCV inhibitor: -21%

Results for Cc1[nH]c2ccc3ncccc3c2c1C ?
FMDV inh: 28%; LASV entry inh: inconclusive; HCMV antiviral: -3; HCV inhibitor: 11µM*; MARV entry inh: 11%

How did Oc1ccc(C=NNC(=S)Nc2ccccc2)nc1 do in these assays?
FMDV inh: 43%; HCMV antiviral: -97*

Results for O=C(CN1CCC(Cc2ccccc2)CC1)NC(=O)NCc1ccccc1 ?
FMDV inh: -7%; LASV entry inh: -11%; HCMV antiviral: 3; HCV inhibitor: 4%; MARV entry inh: 21%

Bioassay records from PubChem BioAssay.
